D2 antagonist: D2 dopamine receptor (human) antagonism | HEK293 TREx D2 cells, calcium flux, dopamine EC80 | AID 485344 | P14416 | 340,000 compounds, 2% hits | inhibition, % at 10 µM; in the data active = inhibition above about 30%; inactive = below that, where a call was filed; also: 0% is about no effect
Target sequence (P14416 whole entry, looked up): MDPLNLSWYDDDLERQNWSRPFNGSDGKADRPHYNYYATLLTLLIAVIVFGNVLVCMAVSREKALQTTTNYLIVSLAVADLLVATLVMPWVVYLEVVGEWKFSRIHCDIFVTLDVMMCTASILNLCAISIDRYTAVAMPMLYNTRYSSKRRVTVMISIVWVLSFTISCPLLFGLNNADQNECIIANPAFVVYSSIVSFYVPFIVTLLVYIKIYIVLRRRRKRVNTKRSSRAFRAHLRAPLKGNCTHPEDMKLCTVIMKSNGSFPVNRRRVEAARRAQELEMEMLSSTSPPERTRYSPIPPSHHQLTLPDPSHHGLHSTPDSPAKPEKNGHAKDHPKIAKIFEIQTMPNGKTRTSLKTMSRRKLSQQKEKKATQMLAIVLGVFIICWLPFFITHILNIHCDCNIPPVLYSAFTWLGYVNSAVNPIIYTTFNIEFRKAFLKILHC
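Cells plated overnight at 30 C with tetracycline; no-wash calcium dye, 30–90 min RT; 10 s baseline; compound pinned; 180 s read; EC80 dopamine added; another 180 s read.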
D2 PAM-1: positively modulates the human D2 dopamine receptor allosterically. P14416. HEK293 T-REx D2, calcium flux, EC20 dopamine potentiation. potentiation, % at 10 µM. 340,000 compounds, 0.34% hits;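 active = potentiation over 3 SD above the plate norm, cut at about 30% in these data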; also: 0% is about no effect
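Tetracycline-induced Hek293 Trex D2 cells, force-coupled to calcium, loaded with no-wash calcium dye. Compound added with 180 s kinetic read for agonism, then EC20 dopamine and a further 180 s read for potentiation.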
D2 ag-1: agonists of human D2 dopamine receptor; AID 485358; activation, % at 2 µM; HEK293 T-REx D2 cells, calcium flux agonist mode; 340,000 compounds, 0.53% hits;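 active = activation over 3 SD above normal in the single-dose calcium agonist read, cut at about 30% in these data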; also: 0% is about no effect
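Agonism scored from kinetic calcium signal (1 read/sec, 180 s) following compound pin transfer, after a 10 s baseline. Cells: HEK293 Trex line expressing inducible D2 receptor coupled to calcium, dye-loaded after overnight culture at 30 C.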
D2 PAM-2: potentiates the human D2 dopamine receptor allosterically. P14416. DiscoveRx D2 beta-arrestin cells, luminescence, 90 min; 100% = 57 uM dopamine signal. potentiation, % (concentration not given with the values). 360,000 compounds, 0.23% hits. AID 624464; in the data active = potentiation above about 50%; inconclusive = mostly about 30% to 49%
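D2 cells co-treated with compound plus 50 nM dopamine (EC20) for 90 min at 37 deg C to detect potentiation. Beta-arrestin recruitment was read as enzyme-fragment luminescence after 1 h at ambient temperature. Full response was set by 57 uM dopamine.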
D2 ag-2: agonists of human D2 dopamine receptor (beta-arrestin); DiscoveRx PathHunter D2 beta-arrestin, luminescence, 90 min; 100% = 57 uM dopamine signal; activation, % (concentration not given with the values); 360,000 compounds, 0.084% hits; in the data active = activation above about 40%; inconclusive = between about 15% and that limit
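Agonist mode: compounds alone added to overnight-plated D2 PathHunter cells for 90 min at 37 C, with 57 uM final dopamine (EC100) defining full response. Beta-arrestin recruitment detected by chemiluminescent reagent, read after 1 h at ambient temperature.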
* = called active by the depositor; ? = inconclusive; / = not tested or not shown. In the library only some 2.4% were active in any assay of this set; here they are far more common.

SMILES | D2 antagonist | D2 PAM-1 | D2 ag-1 | D2 PAM-2 | D2 ag-2
CCC(C)NCCOc1cccc(Br)c1 (stereo not given) | 45* | -17 | -1 | -34 | 1
CC(=O)Nc1sc(/C(C#N)=C\c2cccc(Cl)c2)nc1-c1ccc(C)cc1 | 30* | -14 | 61* | 6 | 0
COc1ccc2nc(N=NC3=C(O)CC(C)(C)CC3=O)sc2c1 | 34* | -3 | -1 | -6 | -1
COc1ccc(S(=O)(=O)NCc2cn3c(C)csc3n2)cc1F | 32* | 8 | 0 | 2 | -2
COc1ccc(C2(CNC(=O)C(=O)Nc3ccc(F)cc3)CCCC2)cc1OC | / | 12 | 7 | / | /
CCOC(=O)N1CCC(NC(=O)c2ccccc2C(=O)O)CC1 | -6 | -1 | 0 | 0 | -1
CCOc1ccccc1NC(=O)C1CCN(S(=O)(=O)c2c(C)noc2/C=C/c2ccc(C)cc2)CC1 | / | 4 | / | / | /
Cc1cccc(N2CCN(C(=O)CCS(=O)(=O)c3ccc4c(c3)CC(=O)N4C)CC2C)c1 (stereo not given) | / | -4 | / | / | /
CCCCCc1cc(=O)oc2c(C(CCN3CCN(c4ccccc4)CC3)c3ccc(N(C)C)cc3)c(OC)cc(OC)c12 (stereo not given) | 21 | 4 | 7 | -18 | 1
Cc1ccc(OCc2cc(C(=O)N(C)Cc3nccn3C)no2)cc1C | -19 | 0 | -1 | -9 | -1
CCC(=O)Nc1nc(-c2ccc3c(c2)OCCO3)cs1 | 32* | -3 | 0 | -1 | 2
O=S1(=O)CCOC[C@H](c2ccccc2)N1Cc1ccccc1 | 30* | -9 | 0 | -5 | -1
Cc1ccc2nc(-c3cccnc3SCC(=O)N3c4ccccc4CC3C)[nH]c2c1 (stereo not given) | -5 | -4 | 0 | -5 | -2
COc1ccc(NC(=O)Cn2c(=O)n(-c3ccc(Cl)cc3)c(=O)c3c(C)c(C(=O)N(C)C)sc32)cc1Cl | / | 0 | 1 | / | /
CCS(=O)(=O)c1ccc(O)c(NC(=O)/C=C/c2ccccc2)c1 | 9 | -12 | 0 | -14 | -5
CC(C)(C)NC(=O)CN(Cc1ccc2c(c1)OCO2)C(=O)CCC(=O)Nc1nccs1 | 11 | 14 | 0 | -2 | -3
O=c1c2ccccc2[nH]c(=S)n1CCCN1CCC(Cc2ccccc2)CC1 | 82* | -28 | -2 | -24 | 1
CCCN(C(=O)CCc1nc(-c2ccc(C)cc2)no1)c1ccc(OCC)cc1 | / | 1 | 1 | / | /
CC(C)c1nnc(NC(=O)CCC(=O)Nc2ccc(F)cc2)s1 | -13 | -8 | 0 | -23 | -8
CC(=O)c1ccc(NC(=O)[C@@H]2CCCN2C2=NS(=O)(=O)c3ccccc32)cc1 | 37* | 14 | 0 | -3 | 1
CCN1CCN(c2nc(Nc3ccc(C)c(C)c3)nc(N)c2[N+](=O)[O-])CC1 | 51* | -22 | -2 | -15 | -6
CCCCCCn1ccc(=N)cc1 | 36* | -1 | -1 | -7 | -4
Cc1nnc(SCC(=O)Nc2ccc(N(C)C)cc2)[nH]c1=O | / | 13 | -1 | / | /
O=C(C[n+]1cccc(CNC(=O)c2ccc(OC(F)F)cc2)c1)Nc1cc(C(F)(F)F)ccc1Cl | 63* | -19 | -1 | -39 | -2
COc1ccc(-c2nn(-c3ccccc3F)cc2CNCCn2nc(C)cc2C)cc1 | 37* | -19 | 0 | -14 | -4
SMILES | D2 antagonist | D2 PAM-1 | D2 ag-1 | D2 PAM-2 | D2 ag-2
CCOC(=O)N1CCN(S(=O)(=O)CCNC(=O)c2ccc(OC)cc2)CC1 | 34* | -8 | 0 | 2 | -5
Cc1ccc(S(=O)(=O)N2CCCCC2)cc1C(=O)NC1CCCCC1 | -5 | 42* | -2 | -1 | -2
Cc1ccc(C(=O)N(Cc2ccc(N(C)C)cc2)CC2CCCO2)cc1 (stereo not given) | / | -6 | / | / | /
Cc1ccc2nc(-c3ccc(Cl)c(NC(=O)c4ccc5c(c4)OCCO5)c3)oc2c1 | / | -1 | / | / | /
Cc1cccc2sc(N(CCN(C)C)C(=O)/C=C/c3cccs3)nc12 | 32* | -19 | 0 | -43 | -4
CC(C)(C)OC(=O)N1CCC(c2c(C(=O)Nc3ccc4c(c3)OCCO4)cnn2-c2ccccc2)CC1 | / | -7 | 0 | / | /
CCc1nnc(SCC(=O)N(C)c2ccccc2)c2cc3sccc3n12 | / | / | 1 | / | /
CN(C)S(=O)(=O)c1cccc(C(=O)NCCNC(=O)c2cccc(S(=O)(=O)N(C)C)c2)c1 | -5 | 17 | -1 | -8 | -5
COc1cccc(CN2CCN(C(=O)c3cccc(OC)c3)CC2)c1 | 4 | 2 | 0 | -18 | -5
CCCCN1C(N)=NC[C@@H]1Cc1ccc(O)cc1 | -13 | 8 | 0 | -5 | 0
Cc1ccc(Cl)cc1N1CCN(C(=O)c2cnc(N3CCOCC3)c3ccccc23)CC1 | / | / | 0 | / | /
COc1ccc(/C(N)=N/OC(=O)c2cccs2)cc1OC | 2 | 5 | 0 | 71* | 42*
Cc1c(Cl)cccc1NS(=O)(=O)c1ccc2[nH]cc(C(=O)NC3CCCC3)c(=O)c2c1 | / | -4 | -1 | / | /
Cc1cc(C)c(S(=O)(=O)NCCc2cc3ccc(C)cc3[nH]c2=O)c(C)c1 | / | -2 | -2 | / | /
C[C@H]1CCC[C@]2(O[C@@H](CCO)C[C@H](O)[C@H]2O)O1 | 31* | -4 | 0 | -2 | -4
COC(=O)c1cc(C(=O)OCC(=O)NC2CCS(=O)(=O)C2)cc([N+](=O)[O-])c1 (stereo not given) | -3 | -3 | 1 | 4 | 2
CCOC(=O)Cn1nc(N2CCN(c3ccc(F)cc3)CC2)ccc1=O | / | 12 | 0 | / | /
CCCCn1c(SCC(=O)c2ccccc2)nc2sc3c(c2c1=O)CCCC3 | / | / | 1 | / | /
CCOc1ccccc1NC(=O)Cn1nnc2sc3c(c2c1=O)CCC(C(C)(C)C)C3 (stereo not given) | / | 2 | 0 | / | /
Cc1ccc(S(=O)(=O)N(Cc2ccccc2)Cc2ccco2)cc1 | 33* | -10 | 0 | -7 | -5
O=C(NNC(=S)NC(=O)c1cccnc1)c1ccc(Cl)cc1 | / | / | / | -10 | -3
Cn1cnnc1SCC(=O)Nc1nc(-c2ccccc2)cs1 | 56* | -6 | 0 | -7 | -4
Cc1ccc(N2C(=O)C(CC(=O)Nc3ccc(F)cc3)N(CCC3=CCCCC3)C2=O)cc1 (stereo not given) | / | -21 | 0 | / | /
O=C(NC1CCCC1)C(c1ccc(F)cc1)N(C(=O)Cc1cccs1)c1ccc2c(c1)OCCO2 (stereo not given) | 5 | -1 | 0 | -3 | 0
COc1ccc(CCNC(=O)C(=O)NCC(c2ccc3c(c2)OCO3)N2CCOCC2)cc1 (stereo not given) | / | 2 | 0 | / | /
O=C1C=C(c2cccc3c2sc2ccccc23)C[C@@H](c2ccc(Cl)cc2)C1 | 11 | 33* | -1 | -4 | -3
COc1ccc(CN2CCCC(CO)(Cc3ccc(F)cc3F)C2)cc1 (stereo not given) | 43* | -23 | 1 | -12 | -2
COc1cccc(-c2ccc(-c3noc(-c4ccccc4F)n3)c(OC)n2)c1 | 40* | -22 | 1 | -13 | -3

Compound activity deposited in PubChem BioAssay by National Center for Advancing Translational Sciences (NCATS).
